Assay outcomes as filed in PubChem BioAssay.
Compounds with a hit are over-represented: about 9.5% of the library has one in this group of screens.
SARS PLpro yeast: blocks SARS-CoV papain-like protease in a yeast assay; Potency, µM (titrated, usually from 32.9 µM), inactives show at the highest dose activity, positive = growth rescue, most hits filed as activators; 330,000 compounds, 0.19% hits; S. cerevisiae expressing SARS-CoV PLpro, growth rescue; further: 0% is about no effect; nearly all actives have a fitted effect of over 55% in size
RE007 growth inh: less growth of the S. pombe RE007 Vpr strain. S. pombe RE007 Vpr strain, BacTiter-Glo ATP luminescence, 24 h. Potency, µM (doses to about 92.2 µM), for the others: at the highest dose activity change, negative = less growth, hits mostly inhibitors. 360,000 compounds, 0.21% hits. AID 651644; active means well fitted falling curve with a large enough effect; inconclusive means small, poorly fitted or top-dose-only effect; inactive means no such curve, though single readings can be large or run the other way; further: on the % scale 0 is the no-effect control and ±100 the full control effect; nearly all actives have a fitted effect of over 50% in size
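Fission yeast RE007 carrying one integrated HIV-1 vpr copy, seeded at OD 0.01 in PMG+AL medium with 23 nL pinned compound. Grown 24 h at 30 degrees; viability read by BacTiter-Glo luminescence after 5 min.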
Pf growth 48h: inhibits P. falciparum growth in the first generation, 48 h | P. falciparum luciferase growth in erythrocytes, 48 h | Potency, µM (top dose mostly 28.7 µM), inactives show top-dose activity change, negative = inhibition, most hits filed as inhibitors | 310,000 compounds, 5.9% hits | AID 504832; active means well fitted inhibition curve with a large enough effect; inconclusive means small, poorly fitted or top-dose-only effect, or another doubt; inactive means no such curve, though single readings can be large or run the other way; further: on the % scale 0 is the no-effect control and ±100 the full control effect
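Compounds are pin-transferred into medium, infected erythrocytes (2% hematocrit, 0.1% parasitemia final) are added, and plates sit one parasite generation at 37 C in 5% CO2. Detection reagent is then added and luminescence measured.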
Pf growth 96h: P. falciparum growth inhibition at 96 hour, primary screen for plastid delayed-death inhibitors | Potency, µM (titrated, usually from 28.7 µM), for inactives: at the top dose activity change, negative = inhibition, actives largely listed as inhibitors | 320,000 compounds, 6.9% hits | P. falciparum luciferase reporter growth, 96 h; active means well fitted inhibition curve with a large enough effect; inconclusive means small, poorly fitted or top-dose-only effect, or another doubt; inactive means no such curve, though single readings can be large or run the other way; further: on the % scale 0 is the no-effect control and ±100 the full control effect
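Plates of compound plus infected erythrocytes (2% hematocrit, 0.05% parasitemia final) incubate 96 hours, 37 C, 5% CO2. Detection reagent added; reduced luminescence from the parasites' luciferase reporter flags inhibition.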
NS1 inh: influenza NS1 inhibition; Potency, µM (doses to about 46.1 µM), for inactives: top-dose activity, positive = more growth; 270,000 compounds, 0.4% hits; further: actives are rising curves; nearly all actives have a fitted effect of over 50% in size
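A cell-based growth assay was used: compounds that relieve NS1-induced slow growth of budding yeast raise OD600. Assay medium was yeast nitrogen base with ammonium sulphate and -URA supplement, pH 6.0, with 2% galactose.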
Numbers without * were called inactive; ? = inconclusive; . = no result shown; [ ] = another dose, or the depositor's remark. Unless noted, the call rests on the fitted dose curve. Potency means the concentration at half of the fitted maximal effect.

SMILES	SARS PLpro yeast	RE007 growth inh	Pf growth 48h	Pf growth 96h	NS1 inh
CCC(C)NC(=O)CSc1nc(-c2cccs2)cc(C(F)(F)F)n1 (configuration not stated)	-3%	-4%	.	5.2µM*	4%
Cc1ccc(CN(C(=O)c2cccs2)C2CCS(=O)(=O)C2)cc1 (configuration not stated)	5%	-14%	?	-48%	15%
CCCN(C(=O)c1nc2nc(C)cc(C)n2n1)c1c(N)n(Cc2ccccc2)c(=O)[nH]c1=O	-1%	6%	5%	33%	.
Cc1ccc(/C=C(\C#N)C(=O)Nc2c(C)cccc2C)s1	-3%	0%	.	7.4µM*	-2%
CC(C)(C)c1ccc(OCC(=O)N/N=C/c2cc(Br)ccc2OC(=O)c2ccco2)cc1	-2%	0%	2.1µM*	?	8%
CCCOc1ccc(N2C(=O)CC(SCCN)C2=O)cc1 (configuration not stated)	-28%	7.9µM*	216%	?	-46%
Cc1c(NC(=O)COC(=O)C2=COCCO2)cccc1[N+](=O)[O-]	6%	-22%	27%	63%	.
COc1ccc(NC(=O)c2cc(-c3cc(OC)c(OC)c(OC)c3)nc3ccccc23)cc1OC	2%	5%	13µM*	?	19%
COc1ccc(CNC(=O)c2c(C)cc(=O)oc2C)cc1	0%	24%	13%	22%	.
O=C(OCCc1cc2ccccc2c(=O)o1)c1cccc(Br)c1	4%	13%	?	21%	.
O=C(Cn1nnc(-c2cccs2)n1)Nc1ccccc1C(F)(F)F	-6%	5%	-1%	0.29µM*	.
O=C(Nc1ccccc1F)c1ccc([N+](=O)[O-])s1	-10%	?	10µM*	4.1µM*	.
CCCSc1nc2cc(OC)c(OC)cc2c(=N)n1CCCN1CCOCC1	-1%	-12%	12µM*	4.7µM*	.
CCc1csc(CCNC(=O)C2CCC(=O)N(Cc3cccc(C(F)(F)F)c3)C2)n1 (configuration not stated)	1%	-2%	0%	-1%	1%
CCOC(=O)c1c(-c2ccc(-c3ccccc3)cc2)csc1NC(=O)CNCCN(C)C	-5%	3%	.	?	5%
Cc1cc2c(cc1C)NC(c1c(C)n(C)n(-c3ccccc3)c1=O)C1=C(CC(C)(C)CC1=O)N2 (configuration not stated)	-4%	-7%	?	10µM*	-79%
Oc1cccc(/C=N/Nc2ncnc3c2ncn3Cc2ccccc2)c1	-17%	12%	27%	?	10%
CCOC(=O)C1=C(C)Nc2nc(SCC)nn2C1c1ccc(OC)cc1 (configuration not stated)	-1%	0%	-27%	13µM*	-4%
COC(=O)c1c(NC(=O)CCS(=O)(=O)c2ccccc2)sc2c1CCN(C)C2	1%	-5%	13µM*	?	7%
COc1ccc(-c2cc(=O)oc3cc(OCC(=O)N(C)C)ccc23)cc1	-1%	3%	?	10µM*	-15%
CCOC(=O)C1(C)CCCN(C(=O)c2c(F)cccc2F)C1 (configuration not stated)	.	8%	.	.	.
Cc1ccc(-c2nc(Nc3ccc(N4CCOCC4)cc3)c3ccccc3n2)cc1	-4%	1%	13µM*	?	-23%
OCc1cn(-c2ccccc2)nc1-c1ccco1	-6%	-16%	.	77%	-9%
Cc1ccc(C)c(S(=O)(=O)NCc2ccc(C(=O)N3CCN(c4ccccc4)CC3)cc2)c1	?	10%	-13%	-31%	24%
COc1ccc(NC(=O)N2CCCCCC2)cc1	-2%	22%	41%	?	4%
SMILES	SARS PLpro yeast	RE007 growth inh	Pf growth 48h	Pf growth 96h	NS1 inh
CN(C)S(=O)(=O)c1cccc(NC(=O)c2cc([N+](=O)[O-])ccc2N2CCCCC2)c1	-18%	12%	13µM*	?	.
Cc1ccc(S(=O)(=O)N2CCC(=O)N([C@H](COCc3cccc(Cl)c3)C(C)C)CC2)cc1	.	4%	.	.	.
C=CCn1c(SCC(=O)c2ccc(O)c(O)c2)nnc1-c1cccc(OC)c1	1%	-15%	?	?	.
CC(=O)Nc1ccc(CN(C)CC2CCCN(CCc3cccc(C(F)(F)F)c3)C2)cc1 (configuration not stated)	-6%	-24%	4.1µM*	?	13%
Cc1ccc(-c2nnc(N3CCCCC3)c3ccccc23)cc1S(=O)(=O)NCC1CCCO1 (configuration not stated)	1%	-8%	4.7µM*	.	-13%
CC(C)(C)OC(=O)N1CCC(C(=O)Nc2cccc(C(=O)NCCCc3ccccc3)c2)CC1	.	1%	.	.	.
Cc1cc(C)cc(NS(=O)(=O)c2c(C(=O)N3CCOCC3)c(C)n(C)c2C)c1	-4%	6%	?	?	7%
C/C=C/C=C/C(=O)[C@@H]1[C@@H]([C@]2(C)OC(=O)C(C)=C2O)[C@H]2/C(=C(O)/C=C/C=C/C)C(=O)[C@]1(C)C(=O)C2(C)O (some centres not stated)	1%	9%	-25%	7.4µM*	-3%
Cn1cc(/C=C/c2cc[n+](C)cc2)c2cc(F)ccc21	4%	?	0.26µM*	0.13µM*	?
COc1ccc(-c2nnc(Nc3ccc(OC)c(C(=O)N4CCCCC4)c3)c3ccccc23)cc1	14%	.	5.2µM*	?	-9%
CCS(=O)(=O)c1ccc(-c2cccc(NC(=O)c3ccco3)c2)nn1	0%	19%	?	?	.
Nc1nc(CN2CCN(c3ccccc3)CC2)nc(N2CCCc3ccccc32)n1	2%	-14%	?	9.3µM*	4%
O=C1C2ON(c3ccccc3)C(c3ccccc3F)C2C(=O)N1c1ccccc1 (configuration not stated)	-5%	-4%	9%	0%	-45%
Cc1ccc(-c2c(C)sc3nc(CN4CCN(CC(=O)NC5CC5)CC4)[nH]c(=O)c23)cc1	-4%	7%	10µM*	?	.
Nc1ccc(Oc2ccc3c(c2)C(=O)NC3=O)cc1	2%	-19%	10%	?	-2%
O=C(Nc1cc(S(=O)(=O)N2CCOCC2)ccc1N1CCCC1)c1ccc(Cl)cc1	-2%	3%	15µM*	?	.
O=C(CSc1ccc(S(=O)(=O)N2CCCC2)cn1)Nc1ccc([N+](=O)[O-])cc1C(F)(F)F	.	-1%	.	.	.
Cc1oc2ncnc(N)c2c1C	-1%	-11%	14%	139%	-11%
CC1=C/C(=C\C=C(C#N)C#N)N(C)c2ccccc21	0%	2%	18%	4%	7%
O=[N+]([O-])c1ccc(Cl)cc1P(=O)(O)c1cc(Cl)ccc1[N+](=O)[O-]	.	2%	.	.	.
COc1ccc(Nc2c3ccccc3nc3ccccc23)cc1	-9%	9%	4.1µM*	43%	-47%
COc1cccc(CN2CCCC(C(=O)Nc3ccc(-c4cscn4)cc3)C2)c1 (configuration not stated)	3%	-7%	?	-7%	-4%
CC(Sc1nc2ccccc2c(=O)n1CC1CCCO1)C(=O)NC(C)c1ccccc1 (configuration not stated)	0%	2%	?	-29%	.
COc1ccc(C(C)=O)cc1CSc1nc2ccccc2c(=O)n1-c1ccccc1C	-23%	-4%	12µM*	2.3µM*	?
Cc1ccc(NC(=O)COC(=O)C2(C)CC2(Cl)Cl)cc1S(=O)(=O)N1CCOCC1 (configuration not stated)	-1%	-1%	?	?	.
